# Out of some 360,000 compounds screened, about 3,900 (1.1%) were called active.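 How the source made its calls: active means mean replicate inhibition score of at least 50 and every replicate individually at or above 50; inconclusive means only one of the two criteria met; inactive means mean below 50 and not all replicates reaching 50.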 The full list was thinned out, with actives kept by preference.
# Experiment: blockers of JRFL envelope-mediated fusion – HeLa-JRFL effector, CEM21 target cells, luciferase, primary screen (AID 651610);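 further: 0% = plate neutral controls and 100% = maraviroc near 300 nM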
# Settings: HeLa-JRFL Env/CEM21 cell fusion, active compounds read high; at 16.7 µM unless noted
row,Compound,inhibition
1,COC(=O)COc1cccc2c(=O)n(CC(=O)NCc3ccccc3)ccc12,-188% [at 12.3 µM] (inactive)
2,CCCCNC(=O)N(O)C1N(/N=C/c2ccccc2O)C(=S)SC1(C)C (stereo not given),89.7% [at 12.3 µM] (active)
3,COc1ccc(S(=O)(=O)Nc2ccc3c(c2)C(=O)N([C@H](C)CO)C[C@@H](C)[C@H](CN(C)C(=O)Nc2ccc4c(c2)OCO4)O3)cc1,12% (inactive)
4,COC(=O)[C@]12C[C@H](CC(=O)NCCC(C)C)C(=O)N(CCc3ccc(OC)c(OC)c3)C1=C[C@H](C(C)(C)C)O[C@@H]2C,14.5% [at 12.3 µM] (inactive)
5,COc1ccc(NC(=O)N(C)C[C@@H]2Oc3ccc(NS(=O)(=O)c4ccc(C)cc4)cc3CC(=O)N([C@@H](C)CO)C[C@H]2C)cc1,4.71% (inactive)
6,C[C@H](CO)N1C[C@H](C)[C@H](CN(C)Cc2ccc(C(=O)O)cc2)Oc2ccc(NS(=O)(=O)c3cn(C)cn3)cc2CC1=O,-3.12% (inactive)
7,C[C@@H]1CCCCO[C@H](CN(C)C(=O)Nc2ccc(C(F)(F)F)cc2)[C@@H](C)CN([C@@H](C)CO)C(=O)c2cc(NS(=O)(=O)c3cccs3)ccc2O1,3.25% (inactive)
8,CC(C)NC(=O)N(C)C[C@@H]1OCCCC[C@@H](C)Oc2ccc(NC(=O)NC3CCCCC3)cc2C(=O)N([C@@H](C)CO)C[C@@H]1C,-9.6% (inactive)
9,COc1ccccc1C(=O)NC(CCSC)C(=O)N1CCN(C(C)=O)CC1 (stereo not given),-8.21% [at 12.3 µM] (inactive)
10,COC(=O)[C@]12C[C@H](CC(=O)NCc3ccc(C)o3)C(=O)N(CCC3=CCCCC3)C1=C[C@H](C(C)(C)C)O[C@@H]2C,70.3% [at 12.3 µM] (active)
11,Cc1cc(C)cc(NC(=S)NCCc2c[nH]c3ccccc23)c1,2.48% [at 12.3 µM] (inactive)
12,COc1ccc(CNCCCNCc2ccc(OC)c(OC)c2)cc1OC,-12.6% [at 12.3 µM] (inactive)
13,CC(C)c1cc(C(=O)NC2CCCCCC2)c2ccccc2n1,30.2% [at 12.3 µM] (inactive)
14,COc1ccc2c3c([nH]c2c1)[C@@H](CO)N(C(=O)c1ccccc1)CC31CCN(Cc2cccnc2)CC1,-8.66% (inactive)
15,CCCCCCCCN1C(=O)[C@@H](CC(=O)NCc2ccccc2)C[C@@]2(C(=O)OC)C1=C[C@H](C(C)(C)C)O[C@@H]2C,64.7% [at 12.3 µM] (active)
16,CC(C)c1cn(CC[C@@H]2CC[C@@H](NC(=O)C3CC3)[C@H](CO)O2)nn1,7.45% (inactive)
17,CCN(CC)C(=O)C1=C(C)N(Cc2ccccc2)C(=O)C(CC(=O)NC(c2ccccc2)c2ccccc2)C1 (stereo not given),-23.1% [at 12.3 µM] (inactive)
18,Cc1ccccc1-n1cc(CNC(=O)CC2C(=O)NCCN2C/C=C/c2ccccc2)cn1 (stereo not given),58% [at 12.3 µM] (active)
19,CNC(=O)C[C@@H]1CC[C@H]2[C@@H](COc3ccc(NC(=O)NCc4ccccc4)cc3C(=O)N2C)O1,-0.208% (inactive)
20,CN(CC(=O)NCc1cccnc1)S(=O)(=O)c1cc(Cl)ccc1Cl,2.11% [at 12.3 µM] (inactive)

# — PubChem BioAssay AID651610 (Broad Institute, 2012)
